In the library only some 19% were active in any assay of this set; here they are far more common.
HepG2 viability: qHTS for Inhibitors of TGF-b: Cytotox Counterscreen; HepG2 CAGA-GFP viability, ATP luminescence, 18 h; Potency, µM (titrated, usually from 46.1 µM), for the others: top-dose activity change, negative = cytotoxicity, hits mostly cytotoxic; 410,000 compounds, 0.76% hits; note: potency is the fitted concentration of half-maximal effect
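CellTiter-Glo luminescence gave cytotoxicity after 18 hours at 37 degrees C. The cells were HepG2 CAGA-GFP in 1% FBS DMEM, stimulated with 500 pg/mL TGF-beta after compound addition. %Activity was normalised to no-cell wells (complete cell-killing) and DMSO (no toxicity), and curves were fitted and classified.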
TDP1 block: qHTS Assay for Inhibitors of Tyrosyl-DNA Phosphodiesterase (TDP1); recombinant TDP1, AlphaScreen DNA substrate cleavage; Potency, µM (titrated, usually from 130 µM), without a hit: top-dose activity change, negative = inhibition, hits mostly inhibitors; 350,000 compounds, 0.28% hits; AID 485290, 2010; note: potency is the fitted concentration of half-maximal effect; % is set by controls: 0 for no effect and ±100 for the full control effect; nearly all actives have a fitted effect of over 40% in size
Target sequence (Q9NUW8 whole entry, looked up): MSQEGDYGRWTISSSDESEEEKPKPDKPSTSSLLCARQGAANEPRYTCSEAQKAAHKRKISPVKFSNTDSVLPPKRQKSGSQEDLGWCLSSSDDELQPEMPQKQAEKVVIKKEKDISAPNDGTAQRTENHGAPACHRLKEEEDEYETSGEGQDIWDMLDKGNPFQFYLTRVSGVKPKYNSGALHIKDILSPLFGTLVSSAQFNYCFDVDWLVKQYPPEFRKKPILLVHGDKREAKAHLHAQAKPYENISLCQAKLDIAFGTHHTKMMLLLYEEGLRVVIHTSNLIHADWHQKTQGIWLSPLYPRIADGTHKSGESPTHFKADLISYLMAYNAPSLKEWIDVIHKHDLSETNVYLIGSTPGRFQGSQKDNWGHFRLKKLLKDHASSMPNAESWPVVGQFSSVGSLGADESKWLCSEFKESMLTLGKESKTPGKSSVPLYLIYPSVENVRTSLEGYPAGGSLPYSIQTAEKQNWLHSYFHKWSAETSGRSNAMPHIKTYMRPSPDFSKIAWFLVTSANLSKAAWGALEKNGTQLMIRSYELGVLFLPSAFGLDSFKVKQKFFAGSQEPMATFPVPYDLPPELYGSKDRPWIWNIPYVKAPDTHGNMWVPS
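Recombinant E. coli-expressed Tdp1 (1 nM) preincubated with compound 15 min at RT, then 5'-biotin/3'-phosphotyrosine-FITC DNA substrate (15 nM) added for 5 min. AlphaScreen beads (10 ug/ml) added, 10 min RT; tyrosine-FITC cleavage read as signal loss.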
TDP1 cell noCPT: qHTS for Inhibitors of human tyrosyl-DNA phosphodiesterase 1 (TDP1): qHTS in cells in absence of CPT | DT40 Tdp1-/- hTDP1 cells, no CPT, ATP luminescence, 48 h | Potency, µM (series often up to 46.2 µM), without a hit: top-dose activity change, negative = growth inhibition, hits mostly inhibitors | 420,000 compounds, 15% hits | AID 686978, 2013; note: potency is the fitted concentration of half-maximal effect; % is set by controls: 0 for no effect and ±100 for the full control effect; nearly all actives have a fitted effect of over 55% in size
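No-CPT arm: Tdp1-/-;hTDP1 DT40 cells (400/well) plus compounds, incubated ≥48 hr at 37 °C. Readout CellTiter-Glo luminescence.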
TGFb inhibitor: qHTS for Inhibitors of TGF-b | Potency, µM (series often up to 46.1 µM), without a hit: at the top dose activity, negative = inhibition, most hits filed as inhibitors | HepG2 CAGA-GFP TGF-b/SMAD3 reporter, GFP fluorescence, 18 h; TGF-beta stimulated, 500 pg/mL final | 410,000 compounds, 1.2% hits; note: potency is the fitted concentration of half-maximal effect; % is set by controls: 0 for no effect and ±100 for the full control effect; nearly all actives have a fitted effect of over 65% in size
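TGF-beta reporter screen: HEPG2 CAGA-GFP, 1% FBS, 500 pg/mL TGF-beta final, 18 h; per-cell GFP summed per well; curves fitted and categorized by class.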
TDP1 cell CPT: qHTS for Inhibitors of human tyrosyl-DNA phosphodiesterase 1 (TDP1): qHTS in cells in presence of CPT; chicken DT40 Tdp1-/-;hTDP1 cells + 20 nM CPT, ATP luminescence, 48 h; 420,000 compounds, 12% hits; Potency, µM (titrated, usually from 46.2 µM), inactives show at the top dose activity change, negative = growth inhibition, hits mostly inhibitors; note: potency is the fitted concentration of half-maximal effect; % is set by controls: 0 for no effect and ±100 for the full control effect; nearly all actives have a fitted effect of over 55% in size
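Chicken DT40 Tdp1-/- cells stably complemented with human TDP1 were seeded at 400 cells/well in medium containing 20 nM camptothecin, exposed to pin-transferred compounds, and grown at 37 °C for at least 48 hr. Viability was read as ATP luminescence.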
IL-1B inflam inh: qHTS for Inhibitors of Inflammasome Signaling: IL-1-beta AlphaLISA Primary Screen. 360,000 compounds, 4.7% hits. activity change, % at 57.5 µM. AID 743279, 2014. THP-1 LPS/ATP IL-1B secretion, AlphaLISA, 16 h; hits give low values; in the data active = activity change below about -50%; inconclusive = mostly about -30% to -49%; note: % is set by controls: 0 for no effect and ±100 for the full control effect
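THP-1 cells pretreated 1 hr with compounds (up to 57.5 uM final), then stimulated with LPS (250 ng/mL final) plus ATP (1.25 mM final); secreted IL-1B measured by AlphaLISA after 16 hr, decreased signal indicating inhibition.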
The depositor's hits bear a star; u = inconclusive; x = not tested or not shown; [ ] = dose if it differs, or a comment. Unless noted, calls come from the whole dose curve; as a rule, active = well fitted curve in the direction sought with a large enough effect; inconclusive = small, poorly fitted or top-dose-only effect, or another doubt; inactive = no such curve, though single readings can be large; an effect the other way counts as inactive or inconclusive.

SMILES | HepG2 viability | TDP1 block | TDP1 cell noCPT | TGFb inhibitor | TDP1 cell CPT | IL-1B inflam inh
CCOC(=O)C1CCCN(S(=O)(=O)c2ccc3c(c2)CCCN3C(C)=O)C1 (centres undefined) | -31% | 2% | 18µM* | 6% | u | x
COCCNC(=O)CN(Cc1ccc2c(c1)OCO2)C(=O)CCC(=O)Nc1nccs1 | 15% | 1% | 18µM* | 1% | 18µM* | 30
C[C@@H]1COC(=O)O1 | x | 7% | x | x | x | x
CCS(=O)(=O)N1CCc2cc(C(=O)Nc3cc([N+](=O)[O-])ccc3C)ccc21 | -8% | 9% | -23% | -1% | u | x
C=CCSc1nsc(NC(=O)Nc2ccc(F)cc2)n1 | -38% | x | 3.3µM* | 6.3µM* | 18µM* | -88*
O=C(/C=C/c1ccccc1)Nc1cc(S(=O)(=O)N2CCOCC2)ccc1N1CCOCC1 | -1% | 5% | -5% | -3% | -27% | -8
O=C(Cn1cc(C(=O)c2ccncc2)c(=O)c2cc(F)ccc21)Nc1ccc(Cl)cc1 | -14% | 5% | u | u | u | x
Cc1ccc(C)c(NC(=O)c2nnn(CC(=O)Nc3cccc(C)c3C)c2N)c1 | -12% | 7% | -2% | -9% | 2% | x
O=C(CCC1CCCCC1)Nc1ccccc1-c1ccccc1 | -3% | x | -18% | -12% | -3% | 21
Cc1ccc(CNC(=O)c2ccc(Cn3c(SCc4ccc(F)cc4)nc4cccnc43)cc2)o1 | -19% | 4% | u | u | u | x
Cc1ccc(C)c(N2CCN(C(=O)C(CC(C)C)NS(=O)(=O)c3ccc4nc(C)sc4c3)CC2)c1 (centres undefined) | 9% | 2% | 16µM* | 9% | u | x
CCn1c(=S)sc2c(=O)n(CC(=O)Nc3ccccc3OC)c(C)nc21 | 22% | 2% | u | 5% | u | 4
CCOc1ccc(C2NC(=O)c3c(COC)cc(C)nc3N2Cc2ccccc2)cc1OC (centres undefined) | -55% | 3% | -28% | -1% | -14% | x
CC1CCN(S(=O)(=O)c2ccc3c(c2)oc(=O)n3CC(=O)NCc2ccc3c(c2)OCO3)CC1 | -21% | 7% | u | u | u | -17
O=C(N/N=C/c1cc([N+](=O)[O-])ccc1O)C1CC1 | -38% | 6% | 18µM* | -2% | u | 72
Cc1c(NC(=O)c2ccc(COc3ccc4ccccc4c3)o2)c(=O)n(-c2ccccc2)n1C | -4% | 7% | 23µM* | -4% | u | -14
Cc1ccc(O)c(NC(=O)c2ccc(Br)c(S(=O)(=O)N3CCCCC3)c2)c1 | 14µM* | -1%[12.3 µM] | 5.2µM* | u | 9.2µM* | x
COc1ccc(NC(=O)c2cc(-c3ccccc3)on2)cc1 | -8% | x | -17% | 6% | -6% | -12
Cc1ccc2c(c1)C(=C(C#N)C#N)C(=O)N2CCN1CCCCC1 | -182% | x | 18µM* | -12% | 23µM* | -10
Cc1ccc(NS(=O)(=O)c2ccc(NC(=O)C3CC3)cc2)cc1C | 2% | 5% | u | -11% | 18µM* | -2
O=C(COc1ccc2ccccc2c1CN1CCOCC1)N1CCc2ccccc21 | 13µM* | 6% | u | u | u | -74*
Cc1ccn2c(Cc3ccccc3)c(-c3ccc(F)cc3)nc2c1 | -30% | x | 21µM* | u | 23µM* | -19
CCOC(=O)C1=C(C)NC2=C(C(=O)CCC2)C1c1cn(Cc2ccc(Cl)cc2Cl)nc1-c1ccccc1 (centres undefined) | 3% | 3% | 21µM* | u | 16µM* | u
CC(C)=CCC/C(C)=C/CO/N=C1/C[C@@H](O)[C@@H](O)[C@@H]2[C@@H]3C(=O)N(C4CCCCC4)C(=O)[C@H]3CC[C@H]12 | x | 10%[21 µM] | x | x | x | x
CCOC(=O)c1ccc2ncc(C(=O)OCC)c(NCCN3CCOCC3)c2c1 | -52% | 5% | u | -27% | u | -8
SMILES | HepG2 viability | TDP1 block | TDP1 cell noCPT | TGFb inhibitor | TDP1 cell CPT | IL-1B inflam inh
Cc1c(C(=O)N2CCC(C)CC2)c(S(=O)(=O)N2CCN(c3ccc(Cl)cc3)CC2)c(C)n1C | -2% | 9% | u | -14% | u | x
CC1(C)CC(=O)C=C(c2cccc(O)c2)C1=O | -3% | -2% | 0% | 1% | -3% | 9
CN(C)C1(CNC(=O)COc2ccc(C(C)(C)C)cc2)CCCCC1 | -25% | 6% | u | 7% | u | x
CN(C)c1ccc(-c2cc(NCc3ccccc3)ncn2)cc1 | x | 4% | u | x | u | x
CN(C)S(=O)(=O)c1ccc2c(c1)nnn2CCNC(=O)Nc1ccc(Br)cc1 | -21% | 6% | -12% | -7% | 0% | x
COc1ccccc1C(=O)NCCn1cc(SCC(=O)Nc2ccccc2F)c2ccccc21 | -24% | 3% | u | -16% | u | x
Cc1cc(OCC(=O)NCCc2nc3ccccc3[nH]2)cc(C)c1Cl | -45% | 5%[2.28 µM] | 12µM* | 20µM* | 12µM* | x
CCc1ccc(CNC(=O)c2ccc(NC(=O)N3CCCCc4ccccc43)cc2)cc1 | -1% | 3% | u | 0% | 21µM* | x
CCCn1c(N)c(C(=O)CN(C)CC(=O)Nc2ccc(F)cc2)c(=O)[nH]c1=O | -19% | 1% | -1% | 4% | u | 0
COc1cc(NC(=O)C2CCN(S(=O)(=O)c3ccc4c(c3)oc(=O)n4C)CC2)cc(OC)c1 | 4% | -1% | 21µM* | -10% | u | x
COc1ccccc1N1CCN(C(=O)c2ccc(-c3ccccc3)cc2)CC1 | -31% | x | 13µM* | u | u | -14
CCCCC(=O)N/C(N)=N/c1nc2ccccc2o1 | -1% | 2% | u | 13% | u | -11
COc1ccc(C(=O)NCc2nc(-c3cccc(NC(=O)c4ccc(C)s4)c3)oc2C)cc1 | x | x | 15µM* | x | 0%[9.04 µM] | x
